High-throughput results deposited in PubChem BioAssay by National Center for Advancing Translational Sciences (NCATS).
Only some compounds are listed: those with a hit (about 0.89% of all), similar ones and a draw of the others.
CBFb-RUNX1 inh: inhibitors of human CBF-beta and RUNX1 interaction; Q01196+Q13951; AlphaScreen CBFb-His/RUNX1-biotin binding, biochemical; Potency, µM (doses to about 59.8 µM), most hits filed as inhibitors; 230,000 tested, under 10 active; AID 1477
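Room-temperature protein-protein interaction test with 30 nM each of His-tagged CBF-beta and biotinylated RUNX1, 15 min with compound, then 90 min with nickel plus streptavidin beads. Signal read in AlphaScreen mode.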
Eya2 inh: inhibitors of human Eya2 phosphatase activity. recombinant Eya2, OMFP fluorescence dephosphorylation (OMFP is methylfluorescein phosphate). 330,000 tested, 0.006% active. AID 488837. Potency, µM (highest dose often 76.9 µM), actives largely listed as inhibitors. O00167
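Eya2 (0.2 uM) preincubated 10 min at ambient with compound, then OMFP substrate added at 50 uM; 10 min reaction in 50 mM HEPES pH 7.5, 50 mM NaCl, 5 uM MgCl2, 0.05% BSA, 1 mM DTT. Fluorescence read at Ex 485/Em 525 nm.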
Six1-Eya2 blk: inhibitors of human Six1/Eya2 interaction; Q15475+O00167; AlphaScreen GST-Six1/His-Eya2 binding, biochemical; hits give low values; activity change, % (test concentration not listed); 360,000 tested, 0.56% active; AID 651725; in the data active means activity change below about -65%; inconclusive means mostly about -30% to -63%
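AlphaScreen with GST-Six1 and His-Eya2 (5X mix: 250 nM and 500 nM), glutathione donor and nickel acceptor beads; buffer 50 mM Tris pH 8.0, 300 mM NaCl, 1 mM TCEP; 1 h at 37 C in the dark.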
CtBP-E1A inh: CtBP/E1A binding inhibition. activity change, % (no concentration beside the values). 340,000 tested, 0.49% active. AlphaScreen GST-E1A/His-CtBP binding, 1536-well; hits give low values; in the data active means activity change below about -65%; inconclusive means mostly about -30% to -63%
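AlphaScreen with 125 nM GST-E1A and 125 nM His-CtBP (5X stocks) in Tris pH 8.0, 300 mM NaCl, BSA, Tween 20, TCEP. Compounds preincubated 2 h at 37 deg C, then glutathione donor/nickel acceptor beads added for 1 h at 37 deg C in dark.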
L3MBTL1 block: L3MBTL1 (human) inhibition | Q9Y468 | AlphaScreen L3MBTL1–H3K9me1 peptide binding | Potency, µM (doses to about 57.1 µM), most hits filed as inhibitors | 230,000 tested, 0.66% active; further: nearly all actives have a fitted effect of over 60% in size
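AlphaScreen proximity signal between nickel-chelate acceptor and streptavidin donor beads (final 10 ug/mL) reports binding of 50 nM L3MBTL1 to 75 nM biotin-H3 K9me1 peptide; complex incubated with compounds 30 min at room temperature; cefsulodin titration as control.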
MBNL1 CUG block: blocks human MBNL1 binding to CUG repeat RNA | Q9NR56 | TR-FRET MBNL1-His/biotin-(CUG)12 binding, 665/545 ratio | Potency, µM (highest dose often 57.5 µM), actives largely listed as inhibitors | 280,000 tested, 0.036% active; active means well fitted inhibition curve with a large enough effect in the signal ratio, with a control signal flat, not every such curve was filed as active; inconclusive means small, poorly fitted or top-dose-only effect, or effect the other way, or a change in a side signal; inactive means no such curve, though single readings can be large or run the other way; the % refers to the signal ratio
Target sequence (Q9NR56 whole entry, looked up): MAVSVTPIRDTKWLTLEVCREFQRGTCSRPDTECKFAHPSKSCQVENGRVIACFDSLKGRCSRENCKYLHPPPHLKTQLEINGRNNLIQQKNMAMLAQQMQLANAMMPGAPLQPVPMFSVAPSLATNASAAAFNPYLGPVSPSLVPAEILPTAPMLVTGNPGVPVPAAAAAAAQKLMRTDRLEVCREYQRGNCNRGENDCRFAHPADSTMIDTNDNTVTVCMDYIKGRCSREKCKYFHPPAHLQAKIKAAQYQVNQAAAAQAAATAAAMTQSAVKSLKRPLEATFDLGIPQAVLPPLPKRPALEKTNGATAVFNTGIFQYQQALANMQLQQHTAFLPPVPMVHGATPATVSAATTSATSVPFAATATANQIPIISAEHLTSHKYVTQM
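MBNL1-His + Biotin-(CUG)12, cpd titration 92 nM–58 uM; Tb anti-His Ab 0.055 ng/ul, SA-XL665 5 nM (final); 60 min RT; ratiometric 665/545 nm, Ex 340 nm; normalized to buffer and full-complex controls.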
Numbers stand for hits; - = inactive; ? = inconclusive; . = no result shown; [ ] = another dose, or the depositor's remark. Unless noted, the call rests on the fitted dose curve; in most records, active means well fitted curve in the direction sought with a large enough effect; inconclusive means small, poorly fitted or top-dose-only effect, or another doubt; inactive means no such curve, though single readings can be large; an effect the other way counts as inactive or inconclusive.

SMILES	CBFb-RUNX1 inh	Eya2 inh	Six1-Eya2 blk	CtBP-E1A inh	L3MBTL1 block	MBNL1 CUG block
CC1(C(=O)NS(=O)(=O)c2cccc(OC(F)F)c2)CCN1C(=O)C/C=C/c1ccccc1 (stereo not drawn)	.	.	-	-	.	.
CNc1ccc(Br)cc(C(=O)/C=C/c2ccc(OC)cc2)c1=O	?	-	-	-	-	?
CC(C)CC(N)c1csc(Nc2ncccn2)n1 (stereo not drawn)	.	.	?	-70.9	.	.
O=C(N/N=C/c1sc(=O)[nH]c1-[n+]1ccc2ccccc2c1)c1ccccc1[O-]	.	-	?	-75	.	?
COc1cccc(/C=N/NC(=S)Nc2cccc(S(=O)(=O)N(C)C)c2)c1	-	-	-	-	.	-
CC(C)(C)NC(=O)CCN(/N=C/c1ccccc1)C1=NS(=O)(=O)c2ccccc21	.	-	?	-65	.	-
CC1(C)NC(=O)N(CC(=O)Nc2ccc(-n3cnnn3)cc2)C1=O	.	-	-	-	-	.
Cc1cccc(NC(=O)CCC(=O)N/N=C/c2cc([N+](=O)[O-])ccc2O)c1	-	-	-79	-90	-	-
Cc1ccnc2c1ccc1cccnc12	.	-	-81	-92	3.5µM	.
CNS(=O)(=O)c1cc(C(=O)NCc2ccco2)ccc1Cl	-	-	-69	-	.	-
CC1(C)CCN2CCC(C)(C)c3c(O)ccc1c32	.	-	-	-	?	-
COC(CNC(=O)c1coc2nc3ccccc3nc12)OC	-	-	-	-	.	?
Cc1oc(C)c2c(=O)ccc3c(c12)OC(N)=C(C#N)C3c1ccc(F)cc1 (stereo not drawn)	-	-	-	-	28µM	?
O=C(/C=N/NC(=O)c1ccccc1Br)c1ccccc1	-	-	-	-	-	?
O=C1C(NS(=O)(=O)c2cccs2)=C(N2CCOCC2)C(=O)c2ccccc21	-	-	-	-	-	?
O=C1[C@H]2[C@H]3[C@H](O)[C@H](O)C/C(=N/OC[C@@H](O)COCc4ccco4)[C@@H]3CC[C@@H]2C(=O)N1C[C@@H]1CCCO1	-[13.1 µM]	.	.	.	.	.
CCCNC(=O)c1ccc(N2CCC3(CC2)CC(c2cccc(Br)c2)=NO3)c(NC(=O)c2cccc(C)c2)c1	.	-	-	-	-	.
CCc1cccc(C)c1NC(=O)C1CC(=O)N(C2CCCC2)C1 (stereo not drawn)	.	-	-	-	-	.
CC(=O)Nc1ccc(C(=O)COC(=O)c2cc(C)oc2C)c(F)c1	.	-	-	.	-	.
COC(=O)N/N=C\c1c(C)[nH]n(-c2ccccc2)c1=O	-	-	-	-	-	-
O=C(O)COc1ccccc1/C=N/NC(=O)c1cc(-c2ccccc2)nc2ccccc12	-	-	-	-	.	?
COc1ccccc1/C=C\C(=O)NCC(=O)N/N=C/c1cccc(OC)c1O	.	-	?	-89	.	-
COc1cccc(CNC(=O)C2CCN(S(=O)(=O)c3ccc4c(c3)CC(C)N4C(C)=O)CC2)c1 (stereo not drawn)	.	-	-	-	.	-
CCOC(=O)C(NCc1ccccn1)(NC(=O)c1cccnc1)C(F)(F)F (stereo not drawn)	-	-	-83	-	.	-
CCc1cc2c(=O)[nH]c(-c3ccccn3)nc2s1	-	-	-92	-	?	?
SMILES	CBFb-RUNX1 inh	Eya2 inh	Six1-Eya2 blk	CtBP-E1A inh	L3MBTL1 block	MBNL1 CUG block
O=C(O)CNc1nc(NCc2ccc(Cl)cc2)ccc1[N+](=O)[O-]	.	.	-	-	.	.
O=C(N/N=C/c1cc([N+](=O)[O-])ccc1O)c1cccc(NC(=O)c2cccc(Cl)c2)c1	.	-	-	-	.	-
COc1cc(/C=N/N2C(=O)CSC2=S)cc(Br)c1O	-	-	?	-	32µM	?
Cc1[nH]c(=O)[nH]c(=O)c1/C=N/NC(=O)[C@H](C)N	-	?	-66	-	?	-
COc1cc(C(=O)N/N=C/c2cc([N+](=O)[O-])cs2)cc(OC)c1OC	-	-	?	-71.8	-	?
O=C(Nc1cccc(S(=O)(=O)N2CCOCC2)c1)[C@@H]1CCCN1S(=O)(=O)c1ccc(Cl)cc1	-	-	?	-65.1	-	-
O=C(CSc1nnc(CNC(=O)c2c(F)cccc2F)o1)Nc1ccc2c(c1)OCO2	.	-	-	-	.	-
Cc1cc(C)nc(N/N=C/c2cc(Br)ccc2O)n1	?	-	?	-81	-	-
O=C(Nc1nnc(SCC(=O)N2CCCCC2)s1)c1c(F)cccc1F	.	-	-	-	.	-
CN(C)c1ccc(N=Nc2ccccc2C(=O)OCC(=O)N(C)c2ccccc2)cc1	-	-	-67	-66	?	?
Cc1cccc2cccnc12	-	-	-	-	-	.
